Laboratory results as given in PubChem BioAssay (Tox21).
Inconclusive results are not listed. A call without a number means that no potency is given here. Unmarked numbers belong to inactive results. Calls of active or inactive are those of the source. Calls follow the shape of the full dose curve.

Experiment: cAMP Responsive Elements (CRE) small molecule agonists, cell-based qHTS assay (AID 1963590)
Details: CRE-bla HEK293T, beta-lactamase FRET ratio, 3 h; series mostly up to 92.4 µM
From the text: U.S. Tox21 Program National Center for Advancing Translational Sciences [NCATS] Division of Preclinical Innovation [DPI] U.S. Environmental Protection Agency [EPA] National Institutes of Environmental Health Sciences [NIEHS] National Toxicology Program [NTP] U.S. Food and Drug Administration [FDA] Tox21 Assay Overview: CREB (cyclic-AMP Responsive Element Binding Protein) is a cellular transcription factor. It binds to certain DNA sequences called cAMP Responsive Elements (CRE) and regulates the transcription of the genes. […] This cell line can be used to find agonists/antagonists of the cyclic AMP signaling pathway. The activation of the report gene under culture conditions can be detected by fluorescence intensity. This cell line has been used to screen the Tox21 10K compound library to identify agonists that induce oxidative stress.
Tox21 Assay Protocol Summary: CRE-bla Hek 293T cells were suspended in assay medium (DMEM containing 10% dialyzed FBS, 0.1 mM NEAA, 1 mM sodium pyruvate and 25 mM HEPES) and dispensed at 2,000 cells/5 uL /well into 1536-well black wall/clear bottom plates using a Multidrop Combi (ThermoFisher Scientific, Waltham, MA) dispenser. After the assay plates were incubated at 37 C/5% CO2 for 18 hrs, 23 nL of compounds dissolved in DMSO, positive controls or DMSO only was transferred to the assay plate by a pintool workstation (Kalypsys, San Diego, CA). After the plates were incubated at 37 C/5% CO2 for 3 hrs, 1 uL of LiveBLAzer B/G FRET substrate (Invitrogen, Carlsbad, CA) was added to each well using Bioraptr Flying Reagent Dispenser (FRD, Aurora Discovery, San Diego, CA). The plates were incubated at room temperature for 2 h.

Row | Structure (SMILES) | activation | Potency
1 | C[C@@H]1CN(c2c(F)c(N)c3c(=O)c(C(=O)O)cn(C4CC4)c3c2F)C[C@H](C)N1 | -1.16% [at 19 µM] | –
2 | O=CCCc1ccccc1 | – | inactive
3 | CC1(C)C(=O)N(CO)C(=O)N1CO | – | inactive
4 | O=P(O)(O)Oc1ccccc1 | – | inactive
5 | CCCCCCCCCCCCSC | – | inactive
6 | CCO[Si](CCCCl)(OCC)OCC | – | inactive
7 | CC(C)Cn1cnc2c(N)nc3ccccc3c21 | 3.84% [at 19 µM] | –
8 | CCCCCCCCCCCCCCN(C)C | -0.847% [at 19 µM] | –
9 | CCCCOc1cc(C(=O)NCCN(CC)CC)c2ccccc2n1 | – | inactive
10 | Oc1ccc(Oc2ccccc2)cc1 | – | inactive
11 | Cc1c(C)n(CCN(C)C)c2ccc(C(=O)OCCN(C)C)cc12 | – | inactive
12 | CCOc1nc2cccc(C(=O)O)c2n1Cc1ccc(-c2ccccc2-c2nn[nH]n2)cc1 | – | inactive
13 | O=C1c2ccccc2S(=O)(=O)N1CCCCN1CCN(c2ncccn2)CC1 | – | inactive
14 | CC(=O)OCC(=O)[C@@]1(O)CCC2C3CCC4=CC(=O)CC[C@]4(C)C3[C@@H](O)C[C@@]21C (stereo not given in full) | – | inactive
15 | Cc1cn[nH]c1 | – | inactive
16 | C=CC1CO1 (stereo not given) | – | inactive
17 | O=C(CCCl)NCc1ccccc1 | – | inactive
18 | C=CC(=O)O | – | inactive
19 | CC(=O)C1CCCCC1=O (stereo not given) | – | inactive
20 | O=C(Nc1ccc2c(O)c(N=Nc3ccc(N=Nc4ccc(S(=O)(=O)O)cc4)cc3)c(S(=O)(=O)O)cc2c1)c1ccccc1 | – | inactive

Row | Structure (SMILES) | activation | Potency
21 | COc1ccccc1N1CCN(CCCCNC(=O)c2ccc(-c3ccc(C(C)=O)cc3)cc2)CC1 | – | inactive
22 | Cc1[nH]c(=O)c(C#N)cc1-c1ccc2nccn2c1 | – | inactive
23 | CC(C)=CCC/C(C)=C\C#N | – | inactive
24 | CCCCC(CC)C(=O)OC(C)C (stereo not given) | – | inactive
25 | CC(C)(c1ccc(Oc2ccc3c(c2)C(=O)OC3=O)cc1)c1ccc(Oc2ccc3c(c2)C(=O)OC3=O)cc1 | – | inactive
26 | CC(=O)Nc1ccc(OCC(O)CNC(C)C)cc1 (stereo not given) | – | inactive
27 | [Cu+] | – | inactive
28 | Cc1ccc2ccccc2n1 | – | inactive
29 | CCC1CO1 (stereo not given) | – | inactive
30 | CCC(C)(CCC(C)C)C(=O)[O][Sn]([CH3])([CH3])[O]C(=O)C(C)(CC)CCC(C)C (stereo not given) | – | inactive
31 | NC(=O)C(=O)N/N=C/c1ccc([N+](=O)[O-])o1 | – | inactive
32 | CCOc1ccc2ccccc2c1C(=O)N[C@@H]1C(=O)N2[C@@H]1SC(C)(C)[C@@H]2C(=O)O | – | inactive
33 | CCCCOc1ccc(OCCCN2CCOCC2)cc1 | – | inactive
34 | COc1ccc(CCC(=O)c2c(O)cc(O[C@@H]3O[C@H](CO)[C@@H](O)[C@H](O)[C@H]3O[C@@H]3O[C@@H](C)[C@H](O)[C@@H](O)[C@H]3O)cc2O)cc1O | – | inactive
35 | O=C1CCC(C2CCCCC2)CC1 | – | inactive
36 | OCCCO | – | inactive
37 | CN1CCC(=C2c3ccccc3CC(=O)c3sccc32)CC1 | – | inactive
38 | O=C(O)CCCC[P+](c1ccccc1)(c1ccccc1)c1ccccc1 | – | inactive
39 | O=C(CCOCCOCCOCCOCCC(=O)Nc1c(I)cc(I)c(C(=O)O)c1I)Nc1c(I)cc(I)c(C(=O)O)c1I | – | inactive
40 | CCCCCCCCCCCCCCC1CO1 (stereo not given) | – | inactive
